# Screens as filed in PubChem.
# Hits are enriched below; roughly 27% of the tested compounds scored in any of these assays.
# CYP2C19 inhib = blockers of cytochrome P450 2C19 activity – biochemical, luminescence, ADME assay, primary screen; P33261; CYP2C19 Supersomes, luciferin-H EGE luminescence, 30 min; inhibition, % at 5 µM; 96,000 compounds, 21% hits;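 active means CYP2C19 inhibition above a set limit at 5 µM in the primary screen, cut at about 50% in these data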;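 further: plate controls were negative control wells for no effect and 2.5 mM tranylcypromine positive control for full effect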
# Target sequence (P33261 whole entry, looked up): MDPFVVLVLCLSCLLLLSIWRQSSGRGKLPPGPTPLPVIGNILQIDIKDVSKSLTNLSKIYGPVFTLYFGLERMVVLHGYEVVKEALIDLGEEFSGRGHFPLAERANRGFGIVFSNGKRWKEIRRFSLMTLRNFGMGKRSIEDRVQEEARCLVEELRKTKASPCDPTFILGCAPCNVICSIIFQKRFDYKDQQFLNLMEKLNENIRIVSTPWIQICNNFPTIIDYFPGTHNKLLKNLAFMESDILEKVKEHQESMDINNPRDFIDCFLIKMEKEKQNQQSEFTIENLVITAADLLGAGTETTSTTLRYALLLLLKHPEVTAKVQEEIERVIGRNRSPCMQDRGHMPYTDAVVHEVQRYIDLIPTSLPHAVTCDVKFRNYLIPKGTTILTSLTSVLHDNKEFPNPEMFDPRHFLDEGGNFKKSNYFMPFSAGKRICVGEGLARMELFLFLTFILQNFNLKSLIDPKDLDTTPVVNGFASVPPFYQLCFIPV
# CYP2C9 act = human CYP2C9 activators, primary screen, biochemical, luminescence. 96,000 compounds, 1.4% hits. recombinant CYP2C9, luciferin-H conversion; stronger effect = higher value; factor 1 = untreated enzyme, 0 = blocked. activation factor at 5 µM. Cytochrome P450 2C9 (Homo sapiens), P11712;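 active means activation factor of 2 or more for CYP2C9 at a 5 µM dose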;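 further: 0 = sulfaphenazole-blocked wells and 1 = vehicle-only wells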
# CYP2C19 activ = human CYP2C19 activators, primary screen, biochemical, luminescence; Cytochrome P450 2C19 (Homo sapiens), P33261; recombinant CYP2C19, luciferin-H EGE luminescence; stronger effect = higher value; 0 = fully inhibited enzyme, 1 = untreated enzyme; activation factor at 5 µM; 96,000 tested, under 10 active;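 active means activation factor of at least 2 at 5 µM in the primary screen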;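 further: 0 = wells with 2.5 mM tranylcypromine and 1 = vehicle-only wells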
# CYP2C9 inh = blockers of cytochrome P450 2C9 activity – biochemical, luminescence, ADME assay, primary screen; 96,000 compounds, 20% hits; P11712; inhibition, % at 5 µM; CYP2C9 Supersomes, luciferin-H conversion;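 active means blocking of liver enzyme CYP2C9 beyond about 50% at 5 µM, limit read from the data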
# Cav32 inh = Cav3.2 calcium influx blockers – cell-based, Fluo-4 calcium fluorescence, FDSS, MLSMR library, primary screen; Voltage-dependent T-type calcium channel subunit alpha-1H (Homo sapiens), O95180; Cav3.2-expressing cells; stronger effect = lower value; B-score at 10 µM; 100,000 compounds, 4% hits;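 active means single-dose well whose peak fluorescence ratio is a statistical outlier from its plate by either plate-standardised score or position-corrected B-score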
# * hit, by the source's call; . = no result given.
SMILES,CYP2C19 inhib,CYP2C9 act,CYP2C19 activ,CYP2C9 inh,Cav32 inh
O=C1OCCC1Sc1nc(-c2ccccc2)cs1 (stereo not given),86.7*,2.1*,0.1,-108.9,0.0413
COc1ccc(-c2nc3n(n2)C(c2ccccc2Cl)C(C(N)=O)=C(C)N3)cc1 (stereo not given),52.6*,0.8,0.5,15.2,0.837
CN1CCN(S(=O)(=O)c2ccc(Cc3ccc(S(=O)(=O)N4CCN(C)CC4)cc3)cc2)CC1,15.2,0.9,0.8,14.2,1.1
COc1cccc(/C=N/NC(=O)c2csc(-n3nc(C)cc3C(F)(F)F)n2)c1,26.2,0.9,0.7,11.5,-0.364
CCOC(=O)Cc1cc(=O)[nH]c(/N=C(\N)Nc2ccc(C)cc2C)n1,16.0,0.9,0.8,9.4,-2.85
COC(=O)c1ccc(CN(C)S(=O)(=O)c2ccc(C)cc2)o1,90.7*,0.4,0.1,57.8*,-0.314
O=C(N1CCCCC1)C12CC3CC(C1)CC(C(=O)N1CCCCC1)(C3)C2,66.2*,0.4,0.3,64.2*,-0.00988
CCCCN(C(=O)CSc1nnc(Nc2ccc(C)c(C)c2)s1)c1c(N)n(Cc2ccccc2)c(=O)[nH]c1=O,26.9,0.7,0.7,27.0,-5.31*
COc1ccc(Cl)cc1-n1c(=S)sc2c(=O)[nH]c(SCC(=O)NCC3CCCO3)nc21 (stereo not given),3.3,0.5,1,53.3*,-0.608
COc1ccc(S(=O)(=O)NCc2csc(C)n2)cc1,45.6,1.1,0.5,-7.4,-1.63
CCOc1cc(/C=N/n2cnnc2)cc(Br)c1O,-0.3,0.9,1,14.7,1.11
COc1ccc(-n2c(SCC(=O)Nc3nccs3)nnc2-c2ccccc2)cc1,45.2,0.6,0.5,42.9,-2.26
CCCCC(=O)Nc1ccccc1C(=O)N1CCOCC1,.,.,.,.,-0.251
Cn1cnnc1Sc1cc(N2CCN(S(=O)(=O)c3ccc(Cl)c(Cl)c3)CC2)ccc1[N+](=O)[O-],99.7*,0.1,0,88.8*,0.0514
CCc1ccc(NC(=O)c2cc(-c3ccco3)on2)cc1,.,.,.,.,1.26
O=C(C1COc2ccccc2O1)N1CCc2ccccc2C1 (stereo not given),.,.,.,.,-1.58
CC(C)OC(=O)CSc1nnc(Cc2ccccc2)n1Cc1ccco1,70.6*,0.5,0.3,49.6,0.108
CCOc1ccccc1CNc1ccc(N2CCOCC2)c(C(=O)O)c1,-1.8,1,1,0.7,2.11
CC(=O)c1cccc(NC(=O)C2CCN(S(=O)(=O)c3ccc(F)cc3)CC2)c1,53.2*,0.4,0.5,63.3*,0.513
CCn1c(SCC(=O)OC2CCCCC2)nc2ccccc2c1=O,86.6*,0.2,0.1,76.9*,-3.43
CCOC(=O)CSc1nc(C)c(C(=O)OCC)s1,38.2,0.3,0.6,65.0*,0.63
CCC12CN3CC(CC)(CN(C1)C3c1c(O)ccc3ccccc13)C2=O (stereo not given),53.7*,0.9,0.5,13.5,0.539
C=CCn1c(-c2cccs2)nc2ccccc21,65.5*,0.6,0.3,38.3,-0.017
Cc1cc(C)cc(NC(=S)NCc2cccn2C)c1,14.5,2.1*,0.9,-109.6,0.576
CC1CN(c2nc3c(c(=O)n(C)c(=O)n3C)n2Cc2c(F)cccc2Cl)CC(C)O1 (stereo not given),14.2,0.4,0.9,58.6*,1.27
SMILES,CYP2C19 inhib,CYP2C9 act,CYP2C19 activ,CYP2C9 inh,Cav32 inh
Cc1nnc(SCC(=O)c2cc(C)n(-c3ccc4c(c3)OCO4)c2C)s1,97.2*,0.2,0,82.7*,-2.18
O=C(Nc1ccccc1C(=O)O)c1cccc(F)c1,.,.,.,.,-0.408
COc1ccc(C2CC(=O)Nc3ccccc3S2(=O)=O)cc1OC (stereo not given),40.3,1,0.6,-4.5,0.756
O=C(CSc1nc(C2CC2)nc2sc3c(c12)CCCC3)NCc1ccco1,-14.8,1,1.1,-4.1,-0.187
COC(=O)c1ccc2c(c1)NC(=O)C(N1CCCC1)S2 (stereo not given),6.8,0.8,0.9,15.0,0.284
COc1cccc(NC(=O)c2nn(C)cc2Br)c1,.,.,.,.,0.168
CCC(C)N(C(=O)COC(=O)Cc1n[nH]c(=O)c2ccccc12)C1CCS(=O)(=O)C1 (stereo not given),-3.4,0.9,1,7.1,1.75
CCOc1ccc(OCC)c(-c2c(=O)n(OCc3ccc(C(C)(C)C)cc3)c3ccccc3[n+]2[O-])c1,87.8*,0.5,0.1,52.4*,-3.65
COC(=O)c1ccccc1NC(=S)NC(=O)CC(C)C,42.3,0.6,0.6,38.7,0.193
